This is part of a sample that, as a whole, favours compounds with a hit. Of some 79,000 tested, about 15% had one in any assay. Values without a mark were called inactive. Activity calls are given as the source filed them. Rule as the data show it: active = growth inhibition above about 70%; inactive = the rest.

Assay [1] can be described thus: NCI Yeast Anticancer Drug Screen. Data for the rad50 strain (AID 155).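 Also: 0% = growth of vehicle-only cultures of the same strain.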 The settings on record: S. cerevisiae rad50 strain growth inhibition, active compounds read high. The gist of the method:
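Yeast carrying a defined DNA repair defect were exposed to test compounds, and growth was compared with vehicle-treated controls to give percent inhibition.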

Assay [2] is described as follows: NCI Yeast Anticancer Drug Screen. Data for the mec2-1 strain (AID 157). The settings on record: S. cerevisiae mec2-1 strain, active compounds read high. An outline of the steps: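 Mutant yeast (mec2-1) grown with compound; growth inhibition relative to vehicle control reported.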
Assay [3] can be described thus: NCI Yeast Anticancer Drug Screen. Data for the sgs1 mgt1 strain (AID 161).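 Also: 0% = growth of cultures given vehicle only.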 The settings on record: S. cerevisiae sgs1 mgt1 strain, active compounds read high. The gist of the method:
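Compounds are added to genetically altered yeast, and growth is compared with cultures given vehicle alone to give percent inhibition.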

Assay [4] in a line: NCI Yeast Anticancer Drug Screen. Data for the cln2 rad14 strain (AID 165).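 Also: 0% = growth equal to vehicle treated cultures.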 The settings on record: S. cerevisiae cln2 rad14 strain, active compounds read high. The gist of the method: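 Readout is yeast growth inhibition versus vehicle-treated controls, using a strain with cln2 and rad14 alterations exposed to compound.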
A short description of assay [5]: NCI Yeast Anticancer Drug Screen. Data for the bub3 strain (AID 167). The settings on record: S. cerevisiae bub3 mutant strain, active compounds read high. An outline of the steps:
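Compounds were applied to a genetically altered yeast strain carrying a cell-cycle control defect. Growth inhibition was scored against vehicle-treated controls.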

Assay [6] can be described thus: NCI Yeast Anticancer Drug Screen. Data for the mlh1 rad18 strain (AID 175). The settings on record: S. cerevisiae mlh1 rad18 strain growth inhibition, active compounds read high. The gist of the method:
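Genetically defined yeast (DNA repair-deficient) exposed to compounds; growth inhibition determined relative to vehicle.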

The mark [7] stands for this setting: at 5.0 µM (retest, dose inferred, filed as 0.5).
Where [8] appears, read: at 50.0 µM (retest, dose inferred, filed as 5.0).

For `COc1cc(/C=C(\C)[N+](=O)[O-])cc(Br)c1O`, the growth inhibition was 0% in assay [1] (setting [7]); 61% in assay [1] (setting [8]); 86.7% (active) in assay [1] (at 50.0 µM); 1% in assay [2] (setting [7]); 82% (active) in assay [2] (setting [8]); 90.8% (active) in assay [2] (at 50.0 µM). The growth inhibition was 8% in assay [3] (setting [7]); 91% (active) in assay [3] (setting [8]); 91% (active) in assay [3] (at 50.0 µM); 3% in assay [4] (setting [7]); 43% in assay [4] (setting [8]); 53.5% in assay [4] (at 50.0 µM). The growth inhibition in assay [5] (setting [7]) was -3%; in assay [5] (setting [8]) it was 54%; in assay [5] (at 50.0 µM) it was 93% (active); in assay [6] (setting [7]), 2%; in assay [6] (setting [8]) it was 81% (active); in assay [6] (at 50.0 µM) it was 98.7% (active).

`C[N+](C)(C)CC1Cc2ccccc2C1=O` (stereo not given): the growth inhibition in assay [1] (setting [7]) was 25%; in assay [1] (setting [8]), 98% (active); in assay [1] (at 50.0 µM), 90% (active); in assay [2] (setting [7]) it was 20%; in assay [2] (setting [8]) it was 99% (active); in assay [2] (at 50.0 µM) it was 93.2% (active). Moreover, the growth inhibition in assay [3] (setting [7]) is 14%; in assay [3] (setting [8]), 99% (active); in assay [3] (at 50.0 µM), 92% (active); in assay [4] (setting [7]), 10%; in assay [4] (setting [8]) it was 85% (active); in assay [4] (at 50.0 µM) it was 90.5% (active). Also, the growth inhibition in assay [5] (setting [7]) was 32%; in assay [5] (setting [8]) it was 99% (active); in assay [5] (at 50.0 µM) it was 91.5% (active); in assay [6] (setting [7]), 26%; in assay [6] (setting [8]), 99% (active); in assay [6] (at 50.0 µM) it was 92.5% (active).

As for `COc1cc(OC)c(/C=C(\C)[N+](=O)[O-])cc1Br`, the growth inhibition in assay [1] (setting [7]) was 1%; in assay [1] (setting [8]) it was 1%; in assay [1] (at 50.0 µM) it was 96.5% (active); in assay [2] (setting [7]) it was 3%; in assay [2] (setting [8]), 3%; in assay [2] (at 50.0 µM), 84.9% (active). The growth inhibition was 2% in assay [3] (setting [7]); -16% in assay [3] (setting [8]); 88% (active) in assay [3] (at 50.0 µM); 3% in assay [4] (setting [7]); 0% in assay [4] (setting [8]); 66.2% in assay [4] (at 50.0 µM). Besides, the growth inhibition is -1% in assay [5] (setting [7]); 0% in assay [5] (setting [8]); 92.2% (active) in assay [5] (at 50.0 µM); 2% in assay [6] (setting [7]); 1% in assay [6] (setting [8]); 98.7% (active) in assay [6] (at 50.0 µM).

As for `CC(=O)c1ccc([As]=O)cc1` (stereo not given), the growth inhibition in assay [1] (setting [7]) is 16%; in assay [1] (setting [8]) it was 100% (active); in assay [1] (at 50.0 µM) it was 99.8% (active); in assay [2] (setting [7]) it was 19%; in assay [2] (setting [8]) it was 100% (active); in assay [2] (at 50.0 µM) it was 99.8% (active). Further, the growth inhibition is 13% in assay [3] (setting [7]); 99% (active) in assay [3] (setting [8]); 99.8% (active) in assay [3] (at 50.0 µM); -9% in assay [4] (setting [7]); 99% (active) in assay [4] (setting [8]); 99.4% (active) in assay [4] (at 50.0 µM). Moreover, the growth inhibition was -8% in assay [5] (setting [7]); 100% (active) in assay [5] (setting [8]); 99.5% (active) in assay [5] (at 50.0 µM); 14% in assay [6] (setting [7]); 100% (active) in assay [6] (setting [8]); 99.5% (active) in assay [6] (at 50.0 µM).

Turning to `ClCc1ccncc1`, the growth inhibition in assay [1] (setting [7]) is 38%; in assay [1] (setting [8]) it was 73% (active); in assay [1] (at 50.0 µM) it was 54.9%; in assay [2] (setting [7]), 26%; in assay [2] (setting [8]), 46%; in assay [2] (at 50.0 µM), 47.2%. Besides, the growth inhibition is 55% in assay [3] (setting [7]); 69% in assay [3] (setting [8]); 69.4% in assay [3] (at 50.0 µM); 38% in assay [4] (setting [7]); 57% in assay [4] (setting [8]); 51% in assay [4] (at 50.0 µM). The growth inhibition in assay [5] (setting [7]) is 31%; in assay [5] (setting [8]) it was 73% (active); in assay [5] (at 50.0 µM) it was 58%; in assay [6] (setting [7]), 25%; in assay [6] (setting [8]), 66%; in assay [6] (at 50.0 µM), 57.6%.

In the case of `COC(=O)C1ON(c2ccccc2)C2c3ccccc3-c3ccccc3C12` (stereo not given), the growth inhibition in assay [1] (setting [7]) is 31%; in assay [1] (setting [8]) it was 63%; in assay [1] (at 50.0 µM), 58.2%; in assay [2] (setting [7]) it was 27%; in assay [2] (setting [8]), 62%; in assay [2] (at 50.0 µM) it was 18.9%. Also, the growth inhibition is 45% in assay [3] (setting [7]); 76% (active) in assay [3] (setting [8]); 61.3% in assay [3] (at 50.0 µM); 14% in assay [4] (setting [7]); 67% in assay [4] (setting [8]); 50% in assay [4] (at 50.0 µM). The growth inhibition is 33% in assay [5] (setting [7]); 86% (active) in assay [5] (setting [8]); 67.2% in assay [5] (at 50.0 µM); 42% in assay [6] (setting [7]); 68% in assay [6] (setting [8]); 75% (active) in assay [6] (at 50.0 µM).

Take `C1OCC2[CH2][Hg][S][Hg][CH2]C1O2`: the growth inhibition in assay [1] (setting [7]) is 29%; in assay [1] (setting [8]), 95% (active); in assay [1] (at 50.0 µM), 92.8% (active); in assay [2] (setting [7]), 34%; in assay [2] (setting [8]), 97% (active); in assay [2] (at 50.0 µM), 94.8% (active). Besides, the growth inhibition is 67% in assay [3] (setting [7]); 98% (active) in assay [3] (setting [8]); 95.5% (active) in assay [3] (at 50.0 µM); 19% in assay [4] (setting [7]); 95% (active) in assay [4] (setting [8]); 92.6% (active) in assay [4] (at 50.0 µM). For the same compound, the growth inhibition in assay [5] (setting [7]) is 20%; in assay [5] (setting [8]) it was 96% (active); in assay [5] (at 50.0 µM), 95.2% (active); in assay [6] (setting [7]), 36%; in assay [6] (setting [8]), 94% (active); in assay [6] (at 50.0 µM) it was 91.3% (active).

As to `O=C(CBr)NC1CCCCC1`, the growth inhibition is 1% in assay [1] (setting [7]); 93% (active) in assay [1] (setting [8]); 81% (active) in assay [1] (at 50.0 µM); 4% in assay [2] (setting [7]); 94% (active) in assay [2] (setting [8]); 90.6% (active) in assay [2] (at 50.0 µM). For the same compound, the growth inhibition in assay [3] (setting [7]) is 4%; in assay [3] (setting [8]), 93% (active); in assay [3] (at 50.0 µM) it was 82.8% (active); in assay [4] (setting [7]), 2%; in assay [4] (setting [8]), 91% (active); in assay [4] (at 50.0 µM), 60%. The growth inhibition in assay [5] (setting [7]) was 6%; in assay [5] (setting [8]) it was 94% (active); in assay [5] (at 50.0 µM), 85.2% (active); in assay [6] (setting [7]), -2%; in assay [6] (setting [8]), 96% (active); in assay [6] (at 50.0 µM) it was 93% (active).

Regarding `COc1ccc(/C=C(\C)[N+](=O)[O-])cc1OC`, the growth inhibition in assay [1] (setting [7]) is 53%; in assay [1] (setting [8]), 97% (active); in assay [1] (at 50.0 µM) it was 90.1% (active); in assay [2] (setting [7]), 41%; in assay [2] (setting [8]), 99% (active); in assay [2] (at 50.0 µM), 92% (active). The growth inhibition is 55% in assay [3] (setting [7]); 99% (active) in assay [3] (setting [8]); 91% (active) in assay [3] (at 50.0 µM); 26% in assay [4] (setting [7]); 98% (active) in assay [4] (setting [8]); 87.3% (active) in assay [4] (at 50.0 µM). For the same compound, the growth inhibition was 42% in assay [5] (setting [7]); 98% (active) in assay [5] (setting [8]); 93.8% (active) in assay [5] (at 50.0 µM); 58% in assay [6] (setting [7]); 99% (active) in assay [6] (setting [8]); 93% (active) in assay [6] (at 50.0 µM).

Turning to `CC1(C)N=C(N)N=C(N)N1c1ccc(OCCCCNC(=O)Nc2ccc(S(=O)(=O)F)cc2)c(Cl)c1`, the growth inhibition in assay [1] (setting [7]) is -3%; in assay [1] (setting [8]) it was 96% (active); in assay [1] (at 50.0 µM), 98.3% (active); in assay [2] (setting [7]), -2%; in assay [2] (setting [8]), 97% (active); in assay [2] (at 50.0 µM), 99.3% (active). Further, the growth inhibition was -1% in assay [3] (setting [7]); 98% (active) in assay [3] (setting [8]); 99.4% (active) in assay [3] (at 50.0 µM); -4% in assay [4] (setting [7]); 98% (active) in assay [4] (setting [8]); 97.3% (active) in assay [4] (at 50.0 µM). Further, the growth inhibition in assay [5] (setting [7]) is -3%; in assay [5] (setting [8]) it was 98% (active); in assay [5] (at 50.0 µM), 98.8% (active); in assay [6] (setting [7]), -2%; in assay [6] (setting [8]), 99% (active); in assay [6] (at 50.0 µM), 99.1% (active).

The values above are taken from PubChem BioAssay (NCI).
